# Data taken from PubChem BioAssay.
# Values joined by “and” are separate entries in the source; they are usually repeats but may differ in a detail not shown here. Equal entries are not always repeated. Active and inactive are the calls of the source. Unless noted, no stated cut-off is given here; in the data, active means inhibition above about 80%; inactive means the rest.
# Assays:
# [1] = LFS_MB_P medulloblastoma growth inhibition, cell-based, chromothripsis tumors, cisplatin or BGB combos (AID 1671449); details: LFS_MB_P medulloblastoma cells;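 further: cells exposed for 96 hours; 0% = vehicle DMSO and 100% = killing by high DMSO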
# [2] = HDN33 neuroblastoma growth inhibition, cell-based, chromothripsis tumors, cisplatin or BGB combos (AID 1671450); details: HDN33 neuroblastoma cells, stronger effect = higher value;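 further: cells exposed to compound for four days; 0% = vehicle DMSO and 100% = cell killing by high DMSO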
# [3] = ICB984 medulloblastoma cell growth inhibition, synergistic combos for chromothripsis tumors, cisplatin or BGB combos (AID 1671451; call rule not given here;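 further: cells exposed for 96 hours before readout; 0% = vehicle DMSO and 100% = killing by high DMSO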); details: ICB984 medulloblastoma cells, drug combinations, stronger effect = higher value
# [4] = LFS_MB_1R medulloblastoma cell growth inhibition, synergistic combos for chromothripsis tumors, cisplatin or BGB combos (AID 1671452); details: LFS_MB_1R medulloblastoma cells, stronger effect = higher value;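 further: cells exposed for 96 hours before readout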
# [5] = HTB85 osteosarcoma cell growth inhibition, synergistic combos for chromothripsis tumors, BGB or cisplatin IC20 combos (AID 1671453); details: HTB85 osteosarcoma cells, drug combinations, stronger effect = higher value;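 further: cells exposed for 96 hours before readout; 0% = vehicle DMSO and 100% = high DMSO killing control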
# [6] = CRL2098 osteosarcoma cell growth inhibition, synergistic combos for chromothripsis tumors, BGB or cisplatin IC20 combos (AID 1671454); details: CRL2098 osteosarcoma cells, drug combinations, stronger effect = higher value;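 further: cells exposed for 96 h before readout; 0% = vehicle DMSO and 100% = killing by high DMSO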
# [7] = HD-MB03 medulloblastoma cell growth inhibition, synergistic combos for chromothripsis tumors, BGB or cisplatin IC20 combos (AID 1671455; in the data active means inhibition above about 83%;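 further: 0% = vehicle DMSO and 100% = high DMSO as cytotoxic control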); details: HD-MB03 medulloblastoma cells, stronger effect = higher value
# [8] = UWB1.289 ovarian carcinoma cell growth inhibition, synergistic combos for chromothripsis tumors, BGB or cisplatin combos (AID 1671456); details: UWB1.289 ovarian carcinoma cells, stronger effect = higher value;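 further: cells exposed to compound for four days; 0% = vehicle DMSO and 100% = killing by high DMSO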
# [9] = LFS_MB_2R medulloblastoma cell growth inhibition, synergistic combos for chromothripsis tumors, cisplatin combos (AID 1671457); details: LFS_MB_2R medulloblastoma cells, stronger effect = higher value;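 further: cells exposed to compound for four days before readout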
# [10] = MDA-MB-436 breast carcinoma cell growth inhibition, synergistic combos for chromothripsis tumors, BGB or cisplatin combos (AID 1671458; call rule not given here;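 further: cells exposed for 96 hours; 0% = vehicle DMSO and 100% = killing by high DMSO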); details: MDA-MB-436 breast carcinoma growth inhibition, drug combinations, stronger effect = higher value
# [11] = UWB1.289_BRCA1 ovarian cancer growth, cell-based, BGB or cisplatin combinations (AID 1671459); details: UWB1.289 BRCA1 ovarian carcinoma, drug combinations, stronger effect = higher value
# [12] = human astrocyte viability loss, single and combined drugs, cytotoxicity control for chromothriptic childhood tumor combination screen, cell-based, BGB or cisplatin IC20 combos (AID 1671460); details: Human astrocytes, drug combinations, stronger effect = higher value;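 further: cells exposed to compounds for 96 hours before viability readout; 0% = vehicle and 100% = killing control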
# [13] = growth inhibition of BT084 medulloblastoma cells, cell-based, ICGC_MB145, cisplatin and BGB IC40 combos (AID 1671461); details: drug combinations, stronger effect = higher value;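 further: cells exposed to drugs for 96 hours; 0% = vehicle DMSO and 100% = high DMSO full killing control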
# [14] = growth inhibition of RCMB18 medulloblastoma cells, cell-based, cisplatin and BGB IC40 combos (AID 1671462); details: stronger effect = higher value;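 further: cells exposed to compound for four days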
# [15] = growth inhibition of CRL1545 osteosarcoma cells, cell-based, cisplatin and BGB IC20 combos (AID 1671464); details: stronger effect = higher value;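 further: cells exposed to compound for 96 hours before readout; 0% = vehicle DMSO and 100% = high DMSO killing control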
# [16] = at 0.5 µM, stronger effect = higher value
# [17] = measured here: combination with BGB IC20, at 0.005 µM
# [18] = measured here: combination with BGB IC40, at 0.005 µM
# [19] = measured here: combination with BGB IC40, at 0.05 µM
# [20] = measured here: combination with cisplatin, at 0.5 µM, stronger effect = higher value
# [21] = measured here: combination with cisplatin, at 5 µM, stronger effect = higher value
# [22] = measured here: with BGB IC20 combination, at 0.5 µM
# [23] = measured here: with cisplatin IC20 combination, at 0.5 µM
# [24] = measured here: 5 uM single agent, at 5 µM
# [25] = measured here: combination with cisplatin, at 0.5 µM
# [26] = measured here: combination with cisplatin, at 5 µM
# [27] = measured here: with BGB IC20, at 0.5 µM
# [28] = measured here: with BGB IC20, at 5 µM
# [29] = measured here: with cisplatin IC20, at 0.5 µM
# [30] = measured here: with cisplatin IC20, at 5 µM
# [31] = measured here: combination with BGB at IC20, at 0.5 µM
# [32] = measured here: combination with cisplatin at IC20, at 0.5 µM
# [33] = measured here: combo with BGB at IC20, at 0.5 µM
# [34] = measured here: combo with cisplatin at IC20, at 0.5 µM
# [35] = measured here: inhibition with BGB combination, at 0.05 µM
# [36] = measured here: inhibition with cisplatin combination, at 0.05 µM
# [37] = measured here: BGB combination, at 0.5 µM
# [38] = measured here: BGB combination, at 5 µM
# [39] = measured here: cisplatin combination, at 0.5 µM
# [40] = measured here: cisplatin combination, at 5 µM
# [41] = BGB combination, concentration series, at 5 µM
# [42] = cisplatin combination, concentration series, at 5 µM
# [43] = measured here: combo with BGB IC20, at 0.5 µM
# [44] = measured here: combo with cisplatin IC20, at 0.5 µM
# [45] = cisplatin combination, at 0.5 µM
# [46] = measured here: BGB IC40 combination 0.05 uM, at 0.05 µM
# [47] = measured here: BGB IC40 combination, at 0.05 µM
smiles,measurement,setting,value
NC(=O)c1cccc2cn(-c3ccc(C4CCCNC4)cc3)nc12 (stereo unspecified),inhibition,[1]; [16],-22.2% (inactive)
same,inhibition,[1]; [17],9.92%
same,inhibition,[1]; [18],-8.03%
same,inhibition,[1]; [19],-6.95%
same,inhibition,[1]; [20],-37.4%
same,inhibition,[1]; [21],-29.2%
same,inhibition,"[2]; BGB combo, at 5 µM",-13.1%
same,inhibition,[2]; at 0.5 µM,-12.8% (inactive)
same,inhibition,"[2]; cisplatin combo, at 5 µM",28.2%
same,inhibition,[2]; [22],-14.6%
same,inhibition,[2]; [23],-19.6%
same,inhibition,"[2]; single agent, at 5 µM",44.3%
same,inhibition,"[3]; BGB IC20 combo, at 0.005 µM",-10.7%
same,inhibition,"[3]; BGB IC40 combo, at 0.005 µM",-50.8%
same,inhibition,"[3]; BGB IC40 combo, at 0.05 µM",-43.2%
same,inhibition,[3]; at 0.5 µM,-25.3% (inactive)
same,inhibition,"[3]; cisplatin combo, at 0.05 µM",-48.9%
same,inhibition,"[3]; cisplatin combo, at 0.5 µM",-42.4%
same,inhibition,"[3]; cisplatin combo, at 5 µM",-33%
same,inhibition,[3]; [24],-12.1%
same,inhibition,[4]; at 0.5 µM,-17.8% (inactive)
same,inhibition,[4]; [19],-23.5%
same,inhibition,[4]; [25],-55.4%
same,inhibition,[4]; [26],-54.7%
same,inhibition,[5]; at 0.5 µM,-22% (inactive)
same,inhibition,[5]; [27],-26.2%
same,inhibition,[5]; [28],-8.36%
same,inhibition,[5]; [29],-25.1%
same,inhibition,[5]; [30],8.74%
same,inhibition,"[5]; single agent, at 5 µM",31.7%
same,inhibition,[6]; at 0.5 µM,-34.1% (inactive)
same,inhibition,[6]; [31],-52.1%
same,inhibition,[6]; [32],-0.058%
same,inhibition,[7]; at 0.5 µM,-5.6% (inactive)
same,inhibition,[7]; [33],-17.4%
same,inhibition,[7]; [34],6.18%
same,inhibition,[8]; at 0.5 µM,-3.23% (inactive)
same,inhibition,[8]; [35],2.85%
same,inhibition,[8]; [36],-19.1%
same,inhibition,[9]; at 0.5 µM,-4.32% (inactive)
same,inhibition,[9]; [25],-10.3%
same,inhibition,[9]; [26],-4.18%
same,inhibition,[10]; at 0.5 µM,13.9% (inactive)
same,inhibition,[10]; [37],-2.85%
same,inhibition,[10]; [38],-6.33%
same,inhibition,[10]; [39],15.6%
same,inhibition,[10]; [40],32.2%
same,inhibition,[11]; [41],-5.8%
same,inhibition,[11]; at 0.5 µM,0.96% (inactive)
same,inhibition,[11]; [42],23.7%
same,inhibition,[12]; at 0.5 µM,-10.9% (inactive)
same,inhibition,[12]; [43],-10.9%
same,inhibition,[12]; [44],-15.8%
same,inhibition,[13]; at 0.5 µM,-8.13% (inactive)
same,inhibition,[13]; [45],-15.8%
same,inhibition,"[13]; cisplatin combination, at 5 µM",-1.06%
same,inhibition,[13]; [46],4.73%
same,inhibition,"[13]; single agent, at 5 µM",-30.1%
same,inhibition,[14]; at 0.5 µM,-4.94% (inactive)
same,inhibition,"[14]; cisplatin combo, at 5 µM",-39.1%
same,inhibition,[14]; [47],-13.7%
same,inhibition,[14]; [25],-10.1%
same,inhibition,"[14]; single agent, at 5 µM",-43.2%
same,inhibition,[15]; at 0.5 µM,-29.8% (inactive)
same,inhibition,[15]; [22],-55.3%
same,inhibition,[15]; [23],-17%
same,inhibition,"[15]; single agent, at 0.05 µM",-35.4%
same,inhibition,"[15]; single agent, at 5 µM",30.1%
O=c1[nH]c(=S)[nH]c(/N=C/c2ccccc2)c1N=Cc1ccccc1,inhibition,[1]; [16],10.8% (inactive) and -1.11% (inactive)
same,inhibition,[1]; [17],7.44% and 1.3%
same,inhibition,[1]; [18],-16.5% and -26.2%
same,inhibition,[1]; [19],0.419% and 2.63%
same,inhibition,[1]; [20],24.4% and -35.7%
same,inhibition,[1]; [21],-12.6% and -19.3%
same,inhibition,"[2]; BGB combo, at 5 µM",-34% and -42.2%
same,inhibition,[2]; at 0.5 µM,-32.1% (inactive) and -19.5% (inactive)
same,inhibition,"[2]; cisplatin combo, at 5 µM",-21.4% and -48.2%
same,inhibition,[2]; [22],-30.4% and -16.3%
same,inhibition,[2]; [23],-42.2% and -15.7%
same,inhibition,"[2]; single agent, at 5 µM",-37.4% and -37%
same,inhibition,"[3]; BGB IC20 combo, at 0.005 µM",1.63% and -15.3%
same,inhibition,"[3]; BGB IC40 combo, at 0.005 µM",-50.4% and 4.14%
same,inhibition,"[3]; BGB IC40 combo, at 0.05 µM",-19.4% and -32.8%
same,inhibition,[3]; at 0.5 µM,-11.2% (inactive) and -6.96% (inactive)
same,inhibition,"[3]; cisplatin combo, at 0.05 µM",-22.8% and -39.7%
same,inhibition,"[3]; cisplatin combo, at 0.5 µM",-24.4% and 3.72%
same,inhibition,"[3]; cisplatin combo, at 5 µM",-19.7% and -8.53%
same,inhibition,[3]; [24],-28.4% and -9.24%
same,inhibition,[4]; at 0.5 µM,-24.3% (inactive) and -5.83% (inactive)
same,inhibition,[4]; [19],-16.1% and -5.8%
same,inhibition,[4]; [25],-52.1% and -29.6%
same,inhibition,[4]; [26],-67.9% and -16.8%
same,inhibition,[5]; at 0.5 µM,-24.2% (inactive) and -31.7% (inactive)
same,inhibition,[5]; [27],-36.7% and -29.2%
same,inhibition,[5]; [28],-72.3% and -10.6%
same,inhibition,[5]; [29],-17.7% and -30.3%
same,inhibition,[5]; [30],-46.1% and -5.16%
same,inhibition,"[5]; single agent, at 5 µM",-26.4% and -23.9%
same,inhibition,[6]; at 0.5 µM,-71.1% (inactive) and -62.3% (inactive)
same,inhibition,[6]; [31],-91.5% and -60.8%
same,inhibition,[6]; [32],-66.2% and -85.1%
same,inhibition,[7]; at 0.5 µM,-16.3% (inactive) and -12.6% (inactive)
same,inhibition,[7]; [33],-14.6% and -13.1%
same,inhibition,[7]; [34],-24.1% and -18.2%
same,inhibition,[8]; at 0.5 µM,-10.1% (inactive) and -11.6% (inactive)
same,inhibition,[8]; [35],-8.71% and -6.64%
same,inhibition,[8]; [36],-18.2% and -17.6%
same,inhibition,[9]; at 0.5 µM,-2.17% (inactive) and -7.03% (inactive)
same,inhibition,[9]; [25],4.09% and -15.4%
same,inhibition,[9]; [26],-75.4% and -34.5%
same,inhibition,[10]; at 0.5 µM,-13.4% (inactive) and -8.5% (inactive)
same,inhibition,[10]; [37],-4.77% and -3.51%
same,inhibition,[10]; [38],-0.125% and 9.68%
same,inhibition,[10]; [39],-26% and -20.1%
same,inhibition,[10]; [40],-13.5% and -24.6%
same,inhibition,[11]; [41],-20.1% and -21%
same,inhibition,[11]; at 0.5 µM,-11.1% (inactive) and -17.6% (inactive)
same,inhibition,[11]; [42],-0.543% and -15.8%
same,inhibition,[12]; at 0.5 µM,-14.7% (inactive) and -11.3% (inactive)
same,inhibition,[12]; [43],-6.75% and -6.18%
same,inhibition,[12]; [44],-39.7% and -17.5%
same,inhibition,[13]; at 0.5 µM,-0.252% (inactive) and 5.93% (inactive)
same,inhibition,[13]; [45],-5.14% and -7.54%
same,inhibition,"[13]; cisplatin combination, at 5 µM",-2.96% and -198%
same,inhibition,[13]; [46],11.6% and -6.05%
same,inhibition,"[13]; single agent, at 5 µM",-8.91% and -10.5%
same,inhibition,[14]; at 0.5 µM,-27.2% (inactive) and -2.36% (inactive)
same,inhibition,"[14]; cisplatin combo, at 5 µM",-73.6% and -65.6%
same,inhibition,[14]; [47],-4.14% and 6.35%
same,inhibition,[14]; [25],-76.9% and 2.66%
same,inhibition,"[14]; single agent, at 5 µM",-10.2% and -0.506%
same,inhibition,[15]; at 0.5 µM,-63.6% (inactive) and -4.77% (inactive)
same,inhibition,[15]; [22],-46.4% and -22.1%
same,inhibition,[15]; [23],-76% and 2.34%
same,inhibition,"[15]; single agent, at 0.05 µM",-68.7% and -41.2%
same,inhibition,"[15]; single agent, at 5 µM",-27.1% and -36.4%
